SKOV3 invasion – inhibitors of ovarian cancer cell adhesion and invasion in omental model | SKOV3ip1-GFP adhesion/invasion on 3D omental model, fluorescence | Potency, µM (doses to about 45.8 µM), without a hit: at the top dose activity change, negative = inhibition, hits mostly inhibitors | hit rate 0.1% among 46,000;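 note: potency is the fitted concentration of half-maximal effect; plate controls were DMSO wells for no effect and tomatine positive control wells for full effect; nearly all actives have a fitted effect of over 65% in size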
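Adhesion/invasion was scored as fixed GFP-labeled SKOV3ip1 cell counts (488/509 nm), normalized to DMSO and tomatine controls. Cancer cells in serum-free medium, with four compound doses (0.36-46 umol/L), sat 2 hr at RT then 16 hr at 37 C on a 48 hr fibroblast/mesothelial/ECM culture.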
HTT-AS act – activates huntingtin-antisense promoter activity; HEK293 HTT-AS promoter firefly luciferase reporter, 24 h; response scale: percent change from vehicle, -100% = no light; Potency, µM (doses to about 57.5 µM), without a hit: top-dose activity change, positive = activation, hits mostly activators; hit rate 0.24% among 48,000; note: potency is the fitted concentration of half-maximal effect; nearly all actives have a fitted effect of over 55% in size
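HEK293 Fluc reporter, 2,500 cells/well, 24 h pre-culture; cpds up to 57.5 uM final, 24 h 37 degrees C; Dual-Glo, 10 min RT; normalized vehicle = 0%, zero RLU = -100%.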
DRV1 agonist – activates human resolvin D1 receptor GPR32; CHO-K1 GPR32 beta-arrestin PathHunter luminescence, 90 min; zero percent set by DMSO-only wells; activation, % at 76.9 µM; hit rate 2.5% among 48,000; AID 1346428;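 active = activation of at least 60% and not above a set upper limit, about 1 call in 100 departs from these limits; inconclusive = activation of 40% to 60%, or above that upper limit; inactive = activation under 40%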; note: 0% is about no effect
Target sequence (O75388 whole entry, looked up): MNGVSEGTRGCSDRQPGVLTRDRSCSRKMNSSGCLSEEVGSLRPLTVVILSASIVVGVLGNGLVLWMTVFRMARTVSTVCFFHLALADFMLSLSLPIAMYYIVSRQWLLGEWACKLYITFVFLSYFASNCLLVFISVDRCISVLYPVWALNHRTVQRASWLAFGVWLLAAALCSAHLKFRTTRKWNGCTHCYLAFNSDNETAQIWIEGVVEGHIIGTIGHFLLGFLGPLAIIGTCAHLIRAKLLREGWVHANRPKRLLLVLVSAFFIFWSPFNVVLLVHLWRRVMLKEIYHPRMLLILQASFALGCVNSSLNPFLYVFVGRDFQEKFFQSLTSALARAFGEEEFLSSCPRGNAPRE
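Beta-arrestin recruitment read-out: luminescence from complemented beta-Gal in CHO-K1 GPR32 PathHunter cells, measured 1 h after detection reagent at ambient temperature following 90 min compound exposure at 37 °C; DMSO served as basal (EC0) control.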
NTMT1 inh – NTMT1 methyltransferase inhibition; Q9BV86; NTMT1 MTase-Glo SAH luminescence, purified enzyme; Potency, µM (doses to about 114 µM), inactives show at the top dose activity change, negative = inhibition, actives largely listed as inhibitors; hit rate 2.5% among 59,000; AID 1645870;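 note: potency is the fitted concentration of half-maximal effect; plate controls were DMSO vehicle for no effect and no enzyme for full effect; nearly all actives have a fitted effect of over 65% in size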
Target sequence (Q9BV86 whole entry, looked up): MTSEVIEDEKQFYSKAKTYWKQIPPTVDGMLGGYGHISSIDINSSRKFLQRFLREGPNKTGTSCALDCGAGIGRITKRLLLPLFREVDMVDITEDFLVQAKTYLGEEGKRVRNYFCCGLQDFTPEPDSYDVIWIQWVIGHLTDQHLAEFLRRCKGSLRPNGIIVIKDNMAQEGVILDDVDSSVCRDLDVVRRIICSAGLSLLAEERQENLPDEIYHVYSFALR
HTT prom inh – inhibits huntingtin promoter activity. Potency, µM (highest dose often 57.5 µM), for the others: at the highest dose activity change, negative = inhibition, most hits filed as inhibitors. HEK293 HTT promoter firefly luciferase reporter, 24 h. hit rate 0.93% among 48,000; note: potency is the fitted concentration of half-maximal effect; nearly all actives have a fitted effect of over 50% in size
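HEK293 cells carrying firefly luciferase reporters were seeded at 2,500 per well in Opti-MEM and cultured for 24 h. They were then treated with compounds at up to 57.5 uM final for 24 h at 37 degrees C before Dual-Glo luminescence readout.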
Numbers without * were called inactive; ! = repeats disagree; [ ] = remark or other dose. The list is not random: actives were taken first. Their share in the collection is about 4.5%. Unless noted, calls come from the whole dose curve; as a rule, active = well fitted curve in the direction sought with a large enough effect; inconclusive = small, poorly fitted or top-dose-only effect, or another doubt; inactive = no such curve, though single readings can be large; an effect the other way counts as inactive or inconclusive.

Screening CNC(=O)c1cccc(-n2c(C)nc3cccnc32)c1C returned SKOV3 invasion 7%, HTT-AS act 8%, DRV1 agonist -2, NTMT1 inh 14% and HTT prom inh 3%.
Screening Cc1ccc(NC(=O)c2ccc(COc3ccccc3Cl)o2)cc1 returned SKOV3 invasion -1%, HTT-AS act 8%, DRV1 agonist -17, NTMT1 inh 12% and HTT prom inh -26%.
`COc1ccc(NC(=O)Cn2nnc3sc4c(c3c2=O)CCCC4)cc1` gave SKOV3 invasion 19%, HTT-AS act -18%, DRV1 agonist -12, NTMT1 inh -4% and HTT prom inh -17%.
Screening CC(C)c1ccc(C2=CC(c3cccc(Cl)c3)n3c(nc4ccccc43)N2)cc1 (stereo not given) returned SKOV3 invasion -10%, HTT-AS act inconclusive, DRV1 agonist 47, NTMT1 inh 3% and HTT prom inh inconclusive.
Cc1cc(C)cc(-n2c(SCC(=O)Nc3ccc4c(c3)OCO4)nc3c([nH]c4ccccc43)c2=O)c1 was read as SKOV3 invasion -2%, HTT-AS act -19%, DRV1 agonist 3, NTMT1 inh 1% and HTT prom inh -8%.
Screening CCOc1ccc(NC(=O)c2cnc(N3CCCCC3)c3ccccc23)cc1 returned SKOV3 invasion -14%, HTT-AS act -18%, DRV1 agonist -24, NTMT1 inh 1% and HTT prom inh -20%.
For CC/C(=C(/c1ccc(/C=C/C(=O)O)cc1)c1ccc2[nH]ncc2c1)c1ccc(F)cc1Cl the results were NTMT1 inh 32µM*.
For CC(NC(=O)CSc1nc(-c2cccc(Cl)c2)nc2cc(=O)[nH]n12)c1nc2ccccc2n1C (stereo not given) the results were SKOV3 invasion 4% and DRV1 agonist 69*.
For Oc1ccc2ccccc2c1SSc1c(O)ccc2ccccc12 the results were SKOV3 invasion 26µM*, HTT-AS act -22%, DRV1 agonist 50, NTMT1 inh 8.9µM*! and HTT prom inh inconclusive.
Screening CCN1CCc2nc3sc(C(=O)Nc4cccc(Cl)c4C)c(N)c3cc2C1 returned SKOV3 invasion -6%, HTT-AS act -32%, DRV1 agonist 121*, NTMT1 inh inconclusive and HTT prom inh -29%.
O=C(OCc1ccco1)c1ccc2c(c1)N(Cc1ccc([N+](=O)[O-])cc1)C(=O)c1ccccc1S2 was read as SKOV3 invasion inactive, HTT-AS act -17%, DRV1 agonist -10, NTMT1 inh 1% and HTT prom inh -30%.
`CCc1ccc(NC(=O)CSc2nc3c(sc4ccccc43)c(=O)n2CCN(CC)CC)cc1` gave SKOV3 invasion inactive, HTT-AS act 2%, DRV1 agonist 34, NTMT1 inh -9% and HTT prom inh -10%.
`CCOc1ccc(Nc2oc(-c3ccc(COc4ccc(OC)cc4)o3)nc2C#N)cc1` gave SKOV3 invasion -16%, HTT-AS act 2%, DRV1 agonist 86*, NTMT1 inh 13% and HTT prom inh 22%.
For CCOc1ccc(NCc2cccn2-c2nnc(N3CCC(C(=O)NCc4ccc(C)cc4)CC3)s2)cc1 the results were SKOV3 invasion -2%, HTT-AS act -52%, DRV1 agonist -25, NTMT1 inh 2% and HTT prom inh 14µM*.
`CC(C)c1ccc(C2=CC(c3cccc(Cl)c3)n3ncnc3N2)cc1` (stereo not given) gave SKOV3 invasion -17%, HTT-AS act -20%, DRV1 agonist 74*, NTMT1 inh 6% and HTT prom inh -37%.
CCOC(=O)c1ccc(Nc2nc3ccccc3nc2NS(=O)(=O)c2ccc(Cl)cc2)cc1 was read as SKOV3 invasion 4%, HTT-AS act -21%, DRV1 agonist inconclusive, NTMT1 inh 7% and HTT prom inh inconclusive.
`Cc1nc2scc(C)n2c(=O)c1S(=O)(=O)Nc1ccc(N2CCN(S(C)(=O)=O)CC2)cc1` gave SKOV3 invasion -7% and DRV1 agonist 80*.
Screening COc1cc(OC)cc(-c2cc3nc(C)c(CCC(=O)Nc4ccc(C(C)=O)cc4)c(C)n3n2)c1 returned SKOV3 invasion 0%, HTT-AS act -78%, DRV1 agonist -3, NTMT1 inh 7% and HTT prom inh 3.2µM*.
CSc1nn(Cc2cccc(F)c2)c(N(C(C)=O)C(C)=O)c1S(=O)(=O)c1ccccc1 was read as SKOV3 invasion 30%, HTT-AS act -32%, DRV1 agonist 83*, NTMT1 inh 17% and HTT prom inh inconclusive.
`O=C(Nc1nc2c(F)cc(F)cc2s1)c1ccc(S(=O)(=O)N2CCc3ccccc32)cc1` gave SKOV3 invasion -6%, HTT-AS act -56%, DRV1 agonist -6, NTMT1 inh 7% and HTT prom inh 22µM*.
`CCOC(=O)c1cnc2ccc(C)cc2c1NCCc1ccc(OC)c(OC)c1` gave SKOV3 invasion 3%, HTT-AS act 2%, DRV1 agonist 0, NTMT1 inh -15% and HTT prom inh -10%.
O=C(/C=C/c1ccccc1)Nc1nc(-c2cccs2)ns1 was read as SKOV3 invasion -6%, HTT-AS act 17%, DRV1 agonist 81*, NTMT1 inh 16% and HTT prom inh 19%.
Screening COc1cccc(-n2cc(C(=O)Nc3ccccc3C(N)=O)c3ccccc3c2=O)c1 returned SKOV3 invasion 22%, HTT-AS act -20%, DRV1 agonist -11, NTMT1 inh 89µM* and HTT prom inh -3%.
CCOC(=O)c1ccc(-c2ccc(/C=C(\C#N)C(=O)Nc3c(C)cccc3Cl)o2)cc1 was read as SKOV3 invasion 2%, HTT-AS act -9%, DRV1 agonist -30, NTMT1 inh -4% and HTT prom inh 2%.
Screening Cc1ccc(-n2nc3c(N4CCC(C(=O)NCCc5ccccc5)CC4)nnc(C)c3c2C)cc1 returned SKOV3 invasion -14%, HTT-AS act -46%, DRV1 agonist 2, NTMT1 inh 0% and HTT prom inh inconclusive.
Screening CCC[C@H](NC(=O)C(C#N)=Cc1cccc(Br)n1)c1ccccc1 returned SKOV3 invasion 12µM*, HTT-AS act -94%, NTMT1 inh 11%[57.5 µM] and HTT prom inh inconclusive.
For Cc1ccccc1N(C)C(=O)c1noc2c1COc1ccccc1-2 the results were SKOV3 invasion -9%, HTT-AS act 21%, DRV1 agonist -27, NTMT1 inh -3% and HTT prom inh 39%.
For O=C(CN1C=NS(=O)(=O)c2ccc(C(F)(F)F)cc21)Nc1cccc(C(F)(F)F)c1 the results were SKOV3 invasion inactive, HTT-AS act -30%, DRV1 agonist 99*, NTMT1 inh 10% and HTT prom inh -19%.
`CCCNC(=O)c1ccc2c(c1)sc1nc(-c3ccc(C)cc3)cn12` gave SKOV3 invasion 11%, HTT-AS act inconclusive, DRV1 agonist -4, NTMT1 inh 14% and HTT prom inh 4%.

From PubChem BioAssay
